Source: PubChem BioAssay (National Center for Advancing Translational Sciences (NCATS))
Hits are enriched below; roughly 3.6% of the tested compounds scored in any of these assays.
ClpP mod: qHTS Assay for Activators of ClpP; ATP-dependent Clp protease proteolytic subunit (Bacillus subtilis (strain 168)), P80244; purified B. subtilis ClpP, FRET peptide cleavage, 20 min; Potency, µM (doses to about 57.5 µM); hit rate 1.9% among 340,000; active means well fitted falling curve with a large enough effect; inconclusive means small, poorly fitted or top-dose-only effect; inactive means no such curve, though single readings can be large or run the other way; further: the source files actives as falling curves though it sought activators and does not explain the sign; nearly all actives have a fitted effect of over 65% in size
Target sequence (P80244 whole entry, looked up): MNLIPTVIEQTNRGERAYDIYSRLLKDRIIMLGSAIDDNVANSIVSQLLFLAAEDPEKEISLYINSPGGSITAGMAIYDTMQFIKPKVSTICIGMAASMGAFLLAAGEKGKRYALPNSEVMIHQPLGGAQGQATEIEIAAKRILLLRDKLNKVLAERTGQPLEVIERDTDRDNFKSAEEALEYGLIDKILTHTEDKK
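Buffer: 100 mM Tris/HCl pH8, 100 mM KCl, 0.05% low protease BSA, 2.5% glycerol, 0.01% Tween-20. ClpP 10 microg/mL final; 20 min RT; delta FRET normalized to ADEP and DMSO controls.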
aSyn yeast inh: rescues yeast growth from alpha-synuclein toxicity; Yeast expressing alpha-synuclein, growth rescue, BacTiter-Glo, 24 h; Potency, µM (series often up to 46.1 µM), actives largely listed as activators; hit rate 0.14% among 370,000; AID 652106; further: nearly all actives have a fitted effect of over 65% in size
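Readout is rescue of growth in alpha-synuclein-expressing yeast, so inhibitors of toxicity appear as activators. Growth after 24 hr at 30 deg C in galactose medium is quantified by luminescence.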
TDP-43 yeast inh: inhibitors of TDP-43 toxicity in yeast | hit rate 1.8% among 410,000 | TDP-43 expressing yeast growth rescue, BacTiter-Glo, 24 h | Potency, µM (top dose mostly 46.1 µM), actives largely listed as activators; further: nearly all actives have a fitted effect of over 50% in size
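Growth rescue of TDP-43-toxic yeast measured as ATP luminescence (BacTiter-Glo). Cells grown to mid-log in raffinose, induced in galactose at OD600=0.02, exposed to compound 24 hr at 30 deg C.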
FUS suppressor: suppressors of FUS proteinopathy in yeast. S. cerevisiae FUS-expressing, growth rescue, OD600, 24 h. Potency, µM (titrated, usually from 76.6 µM), actives largely listed as activators. hit rate 0.24% among 390,000. AID 1347120; further: nearly all actives have a fitted effect of over 55% in size
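Yeast expressing FUS under galactose induction, OD 0.005 in 2% galactose medium; compounds in a dilution series, 24 h at 30C. Growth rescue by absorbance at 600 nm; CP55940 positive control, DMSO negative.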
MmCpn inh: blocks the Methanococcus maripaludis chaperonin Mm-Cpn; purified Mm-Cpn ATPase, ADP Transcreener TR-FRET; Potency, µM (series often up to 76.9 µM), actives largely listed as inhibitors; hit rate 0.031% among 330,000; further: nearly all actives have a fitted effect of over 80% in size
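Quantitative HTS used 25 nM Mm-CPN and 10 uM ATP in magnesium/KCl Tris buffer, pH 7.4, with 1 mM DTT. Hydrolysis ran 30 min at 37°C; ADP was read by HTRF.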
Abeta yeast res: restores growth of yeast expressing A-beta42 peptide; yeast expressing A-beta42, growth rescue, OD600, 48 h; response scale: 0% DMSO, 100% iron-clioquinol control; Potency, µM (highest dose often 46.1 µM), most hits filed as activators; hit rate 0.063% among 410,000; AID 1347071; further: nearly all actives have a fitted effect of over 55% in size
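Growth rescue measured by 600 nm absorbance after 48 h yeast culture at 30 C with compound. Values normalized between DMSO and an equimolar ferric chloride plus clioquinol control.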
A number is an active result; i = inactive; ? = inconclusive; nt = no result shown; [ ] = remark or other dose. Unless noted, the call rests on the fitted dose curve; in most records, active means well fitted curve in the direction sought with a large enough effect; inconclusive means small, poorly fitted or top-dose-only effect, or another doubt; inactive means no such curve, though single readings can be large; an effect the other way counts as inactive or inconclusive.

SMILES	ClpP mod	aSyn yeast inh	TDP-43 yeast inh	FUS suppressor	MmCpn inh	Abeta yeast res
COc1nc(-c2ccccc2)ccc1-c1noc(-c2cccnc2)n1	i	i	i	i	i	i
CCOc1ccccc1NC(=O)c1cc(S(=O)(=O)N2CCN(CC)CC2)ccc1Cl	i	i	i	i	i	i
S=C(c1cccs1)N1CCN(c2ccccc2)CC1	i	i	18µM	nt	nt	i
COCCNC(=O)c1c(N)n(/N=C/c2cccs2)c2nc3ccccc3nc12	?	i	i	i	i	i
COc1ccc(N2CCN(CC(O)COc3ccc(C(C)(C)C)cc3)CC2)cc1 (centres undefined)	i	nt	13µM	i	nt	i
CCCSCCCNC(=O)Cn1c(-c2cccs2)cc2ccccc21	28µM	nt	i	i	nt	i
COc1ccccc1Cn1c(CNS(=O)(=O)c2c(C)cc(C)cc2C)nc2cccnc21	i	nt	i	?	nt	i
COc1ccc(C(=O)Nc2cc(C(=O)O)cc(C(=O)O)c2)cc1Cl	i	i	i	i	i	i
Cc1oc(-c2ccccc2Cl)nc1Cn1c(SCc2cccc(F)c2)nc2cccnc21	i	nt	18µM	35µM	nt	?
CCc1ccc(NCc2cc3cc4c(cc3n(CC(=O)Nc3ccc(OC)cc3)c2=O)OCO4)cc1	i	nt	i	?	nt	i
Cc1ccc(NC(=O)CSc2nc3nccnc3c(=O)n2CCc2c[nH]c3ccccc23)c(C)c1	i	nt	i	i	nt	i
CCCCCN(C(=O)CCC(=O)OCC(=O)c1cccc(OC)c1)c1c(N)n(CCCC)c(=O)[nH]c1=O	i	i	i	?	i	i
O=c1c2ccccc2nc(/C=C/c2cccc3ccccc23)n1-c1ccc(F)cc1F	i	nt	i	31.6µM	nt	i
CCOC(=O)C1(C)C=C(Nc2ccc(C)cc2)C(=O)N1c1ccccc1 (centres undefined)	i	nt	i	i	nt	i
COc1ccc(OCC(O)CN2CCN(c3ccccc3)CC2)cc1 (centres undefined)	i	i	i	i	i	i
Cc1ccc(C)c(S(=O)(=O)c2nnn3c2nc(NC2CCCCC2)c2sccc23)c1	35.5µM	nt	i	i	nt	i
Clc1ccc([C@H]2OC[C@@]3(CNC4CCCCC4)CS[C@H](c4ccc(Cl)cc4)N23)cc1	nt	nt	nt	i	nt	nt
CC(C)(C)OC(=O)N1CCC(c2c(C(=O)NCCN3CCc4ccccc4C3)cnn2-c2ccc(F)cc2F)CC1	i	nt	i	i	nt	i
CCS(=O)(=O)N1CC(=O)N(c2cc(C)ccc2C)C(C)(C(=O)NC2CCCCC2)C1 (centres undefined)	i	nt	i	i	nt	i
Cc1cc2nnc(SCc3ccc(F)cc3)n2c2ccccc12	i	i	35µM	i	nt	i
CCCCC(=O)OC1=C(C(=O)c2ccccc2)N(CC)S(=O)(=O)c2ccccc21	i	nt	16µM	i	nt	i
Cc1ccc2oc(=O)n(CCNC(=O)Nc3ccc(Cl)cc3)c2c1	i	nt	i	i	nt	i
O=C(COc1cccc2ccccc12)NNC(=O)c1cccs1	18µM	i	i	nt	i	i
CCNC(=O)/C(=C\C=C\c1ccccc1)NC(=O)c1ccc(Br)o1	3.2µM	i	i	i	i	i
COC(=O)c1c(-c2ccc(S(C)(=O)=O)cc2)sc2ccc(OC)cc12	i	i	?	i	?	i
SMILES	ClpP mod	aSyn yeast inh	TDP-43 yeast inh	FUS suppressor	MmCpn inh	Abeta yeast res
CCC(C(=O)Nc1ccc(C(=O)O)cc1NC(=O)C(CC)c1ccccc1)c1ccccc1 (centres undefined)	i	i	i	i	i	i
N#CCCn1cc(/C=C2\NC(=S)N(c3ccccc3)C2=O)c(-c2ccc(-c3ccccc3)cc2)n1	nt	i	i	i	i	i
CCNC(=S)Nc1ccc2ncoc2c1	nt	i	nt	i	i	i
Cc1ccc(OCCC(=O)OCC(=O)NNC(=O)c2ccccc2)cc1	25µM	i	i	i	i	i
Cc1c(Br)c([N+](=O)[O-])nn1CC(=O)c1ccccc1	i	i	i	i	i	i
Cc1cccc(NC(=O)c2cc(-c3ccc(C)s3)nc3ccccc23)n1	16µM	i	?	i	i	i
CCn1c(SCc2ccc(F)cc2)nc2c(c1=O)SCC2	i	i	17.8µM	i	i	i
CCCCCCCCN1CN2Cc3cc(OC)ccc3C2CS1(=O)=O (centres undefined)	nt	nt	nt	i	nt	nt
Cc1cc(/C=N/NC(N)=S)c(C)n1-c1ccc(Br)cc1	i	i	?	i	i	i
COc1cccc(CNc2ccc([N+](=O)[O-])cc2Cl)c1O	i	i	14µM	i	i	i
C=CCn1c(-c2csc3ccccc23)n[nH]c1=S	i	i	i	i	i	i
COc1cc2c(cc1NC(=O)Nc1ccccc1)oc1ccccc12	28.2µM	i	i	i	i	i
C[C@H](CO)N1C[C@H](C)[C@H](CN(C)S(=O)(=O)c2ccccc2)Oc2ccc(NC(=O)NC3CCCCC3)cc2CC1=O	i	i	i	22.4µM	i	i
CCNC(=O)N1CCN(/[N+]([O-])=N/Oc2ccc([N+](=O)[O-])cc2[N+](=O)[O-])CC1	nt	i	nt	nt	nt	nt
O=C(c1cccc(F)c1)N1CCC(c2nc3ccccc3s2)CC1	i	i	13µM	i	i	i
CN1OC[C@@H]2CN(Cc3cc(Cl)cc(Cl)c3)[C@H](c3cccc(Br)c3)C[C@@H]21	i	i	35µM	i	nt	i
COc1ccc(OC)c(-c2cc(C(=O)N3CCc4ccccc4C3)no2)c1	25µM	i	i	i	i	i
COC(=O)c1[nH]c2ccc(C)cc2c1NC(=O)NC1CCCCC1	?	i	i	i	i	i
CC(C)Nc1nc(NCCOc2ccccc2Cl)c2sc(-c3ccccc3)cc2n1	25µM	i	i	i	nt	i
CCOC(=O)c1sc2ncn(CC(=O)Nc3ccc(F)cc3F)c(=O)c2c1C	i	nt	i	i	nt	i
Cc1ccc(C(=O)/C=C/C(=O)O)cc1	i	3.16µM	i	i	i	i
O=C(/C=C/c1ccccc1)N1CCC(c2ccccc2)C1 (centres undefined)	i	i	11µM	nt	i	i
Cc1ccc(S(=O)(=O)CCC(=O)c2ccc(O)cc2O)cc1	i	i	14µM	i	i	i
O=C(O/N=C1\CCCc2ccccc21)c1cccs1	i	i	8.9µM	i	i	i
COC(=O)C1[C@H]2SC(C)(C)C(C(=O)OC)N2C(=O)N1Cc1ccccc1 (some centres undefined)	i	nt	nt	nt	nt	nt
SMILES	ClpP mod	aSyn yeast inh	TDP-43 yeast inh	FUS suppressor	MmCpn inh	Abeta yeast res
Cc1cccc(/C=C/c2onc(C)c2S(=O)(=O)N2CCC(C(=O)N3CCC(C)CC3)CC2)c1	i	i	i	i	i	i
O=C(Nc1c(-c2ccc(C(F)(F)F)cc2)nc2ncccn12)C1CC1	nt	nt	nt	i	nt	nt
O=C(Nc1ccc(F)cc1F)c1cc2n(n1)C(C(F)(F)F)C1CCCCC1N2 (centres undefined)	28.2µM	i	i	i	i	i[9.22 µM]
CCOC(=O)NC(=O)CSc1nc(-c2ccc(C)c(C)c2)cn1-c1ccccc1	i	i	35.5µM	i	i	i
COc1cccc(-c2nc(-c3ccc(-c4ccccc4)nc3OC)no2)c1	25µM	nt	i	i	nt	i
COCCc1nn2c(=O)cc(COC(=O)COc3ccccc3C)nc2s1	i	nt	i	i	nt	?
CSc1ccc(/C=C/C(=O)OCC(=O)NC2CC2)cc1	i	i	22µM	i	i	i
